Measurements from publication PMC9838217, “Structure of SALL4 zinc finger domain reveals link between AT-rich DNA binding and Okihiro syndrome”.

What follows are sequences tested against T1, SALL4 ZFC4 WT (HT-SELEX) (Mus musculus, UniProt Q8BX22 870-940) (assay: HT-SELEX; high values mean tight binding). Conditions: protein: recombinant; vector His6-GST; dsDNA, one strand shown.
T1 sequence: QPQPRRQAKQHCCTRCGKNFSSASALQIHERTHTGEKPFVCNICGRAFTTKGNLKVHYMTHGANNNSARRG
In short: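 Library DNA (1.5 µg in cycle one, 200 ng in later cycles) was incubated with 1 µg of purified recombinant mouse SALL4 zinc finger cluster 4, residues 870–940, in 100 µl buffer (10 mM Tris–HCl pH 7.5, 50 mM NaCl, poly(dI-dC), DTT) at room temperature for 10 min. Up to 6 rounds of Ni2+ bead capture, washing, PCR amplification and reselection were run in triplicate. Reads from MiSeq sequencing were scanned for 6-mers. For each canonical k-mer, binding signal is its read fraction as fold change versus the original random library.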
With CGTGAG the binding signal was 0.437 ± 0.0456 fold-change vs cycle 0.
ACTCCC showed a binding signal of 0.553 ± 0.0252 fold-change vs cycle 0.
With CTACAA the binding signal was 1.17 ± 0.0183 fold-change vs cycle 0.
In the case of CATAAG, the binding signal is reported as 1.63 ± 0.0634 fold-change vs cycle 0.
For ATCATC, the binding signal was 1.5 ± 0.034 fold-change vs cycle 0.
GCTGTA was tested, and the binding signal was 0.574 ± 0.0425 fold-change vs cycle 0.
For CCTCTC, the binding signal was 0.497 ± 0.0203 fold-change vs cycle 0.
With GTTATA the binding signal was 2.5 ± 0.231 fold-change vs cycle 0.
With CAGCTG the binding signal was 0.312 ± 0.0432 fold-change vs cycle 0.
GTCTCA was tested, and the binding signal was 0.736 ± 0.016 fold-change vs cycle 0.
CGAGGA gave a binding signal of 0.409 ± 0.0195 fold-change vs cycle 0.
AGCCTC was tested, and the binding signal was 0.316 ± 0.0162 fold-change vs cycle 0.
In the case of AAGGAG, the binding signal is reported as 1 ± 0.0181 fold-change vs cycle 0.
Sequence CGTCAA has a binding signal of 0.564 ± 0.0126 fold-change vs cycle 0.
AGCGAA was tested, and the binding signal was 0.492 ± 0.0304 fold-change vs cycle 0.
ATTCCA gave a binding signal of 1.45 ± 0.0836 fold-change vs cycle 0.
Sequence CATTCG has a binding signal of 0.667 ± 0.027 fold-change vs cycle 0.
Sequence AATTGC has a binding signal of 0.939 ± 0.042 fold-change vs cycle 0.
Sequence ATTCTG has a binding signal of 1.27 ± 0.0284 fold-change vs cycle 0.
With CAGATG the binding signal was 0.794 ± 0.0267 fold-change vs cycle 0.
Work on ACATCT yielded a binding signal of 1.34 ± 0.0364 fold-change vs cycle 0.
In the case of AGGAGA, the binding signal is reported as 0.932 ± 0.027 fold-change vs cycle 0.
In the case of AGTGAG, the binding signal is reported as 0.933 ± 0.017 fold-change vs cycle 0.
For CTGTTC, the binding signal was 0.771 ± 0.0432 fold-change vs cycle 0.
For GTTCGA, the binding signal was 0.639 ± 0.0126 fold-change vs cycle 0.
In the case of ATCTGG, the binding signal is reported as 0.78 ± 0.0274 fold-change vs cycle 0.
Sequence CTTAAA has a binding signal of 1.73 ± 0.0848 fold-change vs cycle 0.
CTTTGA gave a binding signal of 1.2 ± 0.0763 fold-change vs cycle 0.
In the case of GCGTAA, the binding signal is reported as 0.494 ± 0.0275 fold-change vs cycle 0.
In the case of CGAAGA, the binding signal is reported as 0.723 ± 0.0365 fold-change vs cycle 0.
CTAAAG gave a binding signal of 1.22 ± 0.0556 fold-change vs cycle 0.
Sequence ATCAAT has a binding signal of 2.28 ± 0.171 fold-change vs cycle 0.
For CAACAC, the binding signal was 0.658 ± 0.0239 fold-change vs cycle 0.
Work on ACCACG yielded a binding signal of 0.351 ± 0.0168 fold-change vs cycle 0.
CCAACA showed a binding signal of 0.656 ± 0.00995 fold-change vs cycle 0.
Work on CTCTAA yielded a binding signal of 1.25 ± 0.0589 fold-change vs cycle 0.
CTCCCC showed a binding signal of 0.313 ± 0.0129 fold-change vs cycle 0.
ATTGAA showed a binding signal of 2.11 ± 0.107 fold-change vs cycle 0.
With AAAGTG the binding signal was 1.1 ± 0.0306 fold-change vs cycle 0.
For AGGGTG, the binding signal was 0.486 ± 0.0118 fold-change vs cycle 0.
